This is a sample that favours compounds with a hit; in the whole collection about 8.1% have one here.
ELG1 repair inh: ELG1-dependent DNA repair inhibition; HEK293T ELG1-luciferase reporter, luminescence, 16 h; DNA damage induced by 5-fluorouridine; Potency, µM (titrated, usually from 46.1 µM), for the others: at the top dose activity change, negative = inhibition, most hits filed as inhibitors; 2.3% of 330,000 active; further: on the % scale 0 is the no-effect control and ±100 the full control effect; nearly all actives have a fitted effect of over 55% in size
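5-Fluorouridine DNA damage + compound/DMSO, 2,000 cells/well, 16 h, 37 °C/5% CO2. ONE-Glo, 30 min RT, luminescence. Readout = decrease in reporter signal.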
MCF10A rerep: inducers of DNA re-replication in MCF 10A breast cells; MCF 10A DNA re-replication, Hoechst nuclear intensity, 48 h; Potency, µM (top dose mostly 46.1 µM), without a hit: at the top dose activity, positive = re-replication, hits mostly activators; 2.9% of 350,000 active; further: % of control where 0% means no effect; nearly all actives have a fitted effect of over 50% in size
SW480 rerep: inducers of DNA re-replication in SW480 colon cancer cells; SW480 DNA re-replication, Hoechst DNA content imaging, 48 h; Potency, µM (highest dose often 46.1 µM), inactives show at the top dose re-replication activation, most hits filed as activators; 1.8% of 340,000 active; AID 624297; further: % of control where 0% means no effect; nearly all actives have a fitted effect of over 55% in size
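DNA re-replication was detected as more nuclei of elevated Hoechst intensity after 48 hr exposure to compound (23 nL pinned per well of 250 cells).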
KB-3-1 tox: kills parental KB-3-1 adenocarcinoma cells. Potency, µM (titrated, usually from 46.1 µM), hits mostly cytotoxic. 1.4% of 400,000 active. KB-3-1 viability, CellTiter-Glo ATP luminescence, 72 h; further: on the % scale 0 is the no-effect control and ±100 the full control effect; nearly all actives have a fitted effect of over 60% in size
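KB-3-1 parental drug-naive adenocarcinoma cells in DMEM/10% FBS, incubated 72 h at 37 C with pin-transferred compounds across a concentration series. Viability by CellTiter-Glo luminescence; concentration-response curves fitted after normalization.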
KB-V1 MDR tox: kills drug-selected multidrug resistant KB-V1 cells; KB-V1 MDR cells viability, CellTiter-Glo, 72 h; Potency, µM (doses to about 46.1 µM), most hits filed as cytotoxic; 3.4% of 400,000 active; AID 1347076; further: on the % scale 0 is the no-effect control and ±100 the full control effect; nearly all actives have a fitted effect of over 60% in size
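Readout: CellTiter-Glo luminescence, 10 min after addition. Cells: KB-V1 MDR subline, 72 h at 37 degrees C with compound. Analysis: corrected, normalized data fitted to concentration-effect curves.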
* marks the source's active call; other numbers are inactive results; i = inactive; ? = inconclusive; . = not tested or not shown; ! = not active in a repeat; [ ] = remark or other dose. The call rests on the fitted dose curve; in most records, active means well fitted curve in the direction sought with a large enough effect; inconclusive means small, poorly fitted or top-dose-only effect, or another doubt; inactive means no such curve, though single readings can be large; an effect the other way counts as inactive or inconclusive. Potency means the concentration at half of the fitted maximal effect.

SMILES	ELG1 repair inh	MCF10A rerep	SW480 rerep	KB-3-1 tox	KB-V1 MDR tox
CCOC(=O)c1cc(NC(=O)Cc2ccc(S(=O)(=O)N3CCOCC3)s2)cc(C(=O)OCC)c1	6.51µM*	2.6%	3.3%	i	?
COc1ccc(Cn2c(CCC(=O)Nc3ccc(OC)c(Cl)c3)nc3cccnc32)cc1	.	.	.	i	i
Cc1ccc(-c2nc3c(C)cc(Br)cn3c2Cc2ccsc2)cc1	.	.	.	?	i
O=C(O)c1n[nH]c2c1CC(C1CCCCC1)CC2 (stereo not given)	16.0%	6.1%	?	i	i
O[C@@H]1CN(CC2CCCCC2)[C@@H](c2ccccc2)C[C@H]1n1cc(-c2ccc(F)cc2)nn1	.	.	.	16.4µM*	i
CC(=O)OCC(=O)[C@@]1(O)[C@H](C)C[C@@H]2[C@H]3CCC4=CC(=O)C=C[C@]4(C)[C@]3(F)[C@@H](O)C[C@@]21C	.	14.5%[20.6 µM]	-1.6%[20.6 µM]	.	.
CCc1c(C)c(C#N)c2nc3ccccc3n2c1NCCCN(C)C	.	.	.	i	i
CC1Cc2ccccc2N1C(=O)CSc1nnc(CNc2ccccc2)o1 (stereo not given)	-4.9%	-3.4%	-2.1%	?	16.4µM*
CCCNS(=O)(=O)c1ccc(CCC(=O)NCc2ccco2)cc1	3.7%	-1.3%	-2.0%	i	i
CCOc1ccc(S(=O)(=O)N2CC(=O)Nc3ccccc32)cc1	?	?	14.6µM*	?	?
Nc1ncn([C@H]2C[C@H](O)[C@@H](CO)O2)c(=O)n1	12.5%	-1.9%	0.231µM*	i	i
COc1cc(Cl)c(C)cc1NC(=O)CSc1cc(=O)n(C)c2cc(Cl)ccc12	.	.	.	i	i
COc1ccccc1NC(=O)CSc1nc(O)c(C/C=C/c2ccccc2)c(=O)[nH]1	.	.	.	i	i
CC(C)CN1CCC(=O)N([C@H](CSc2ccccc2)Cc2ccccc2)CC1	-11.6%	?	?	?	13µM*!
COc1ccccc1C(=O)NCCC(=O)NCCCSc1ccccc1	18.0%	4.9%	-3.7%	i	20.6µM*
COc1ccc(N2CCN(C(=O)C3CCC(Cn4c(=S)[nH]c5ccccc5c4=O)CC3)CC2)cc1 (stereo not given)	?	17.9%	?	18.4µM*	2.91µM*
Cc1c(Cl)c([N+](=O)[O-])nn1CCCC(=O)Nc1cc(Oc2ccccc2)cc([N+](=O)[O-])c1	2.6%	-1.5%	-18.6%	i	?
Cc1ccccc1Cn1cc(S(=O)(=O)CC(=O)Nc2nccs2)c2ccccc21	?	-25.4%	-0.1%	?	16.4µM*
CNc1nc2c(c(=O)n(C)c(=O)n2C)n1CCCc1ccccc1	?	12.4%	-3.3%	?	8.2µM*
Cc1oc(-c2ccc(C(=O)NCc3ccc(F)cc3)cc2)nc1CS(=O)c1ccccc1 (stereo not given)	.	.	.	i	i
CCOC(=O)c1oc2ccccc2c1CN1CC(C)OC(C)C1 (stereo not given)	-6.9%	-0.1%	1.2%	i	i
O=C(CSc1nncc2ccccc12)Nc1cccc(O)c1	-8.4%	-5.9%	3.2%	i	i
COc1ccc(C2=Nn3c(nnc3-c3ccccc3)SC2)cc1OC	-10.0%	?	7.1%	i	?
CCCCCCCCN1C(=O)[C@H](CC(=O)NCc2cccc(C(F)(F)F)c2)C[C@@]2(C(=O)OC)CCCCC=C12	.	.	.	?	16.4µM*
O=C(c1c(F)cccc1F)N1CCN(CCOc2ccccc2)CC1	20.6µM*	-2.7%	-1.0%	i	i
CC(C(=O)Nc1cc(Cl)cc(Cl)c1)N1CCCC1 (stereo not given)	5.8%	0.9%	-14.3%	i	i
CC(=O)N1CCC(c2nc3ccccc3n2C(C)C(=O)NCc2ccccc2)CC1 (stereo not given)	.	.	.	i	i
Cc1ccc(-c2c[n+]3c(n2-c2ccccc2)CCC3)cc1	2.31µM*	8.2µM*	?	1.3µM*	i

High-throughput results (PubChem)
